This is an account of results in PubChem BioAssay (NCI).

Each structure is given as a SMILES string. The panel holds about 83,000 compounds, 20% with a hit somewhere; the sample as a whole holds those more often.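 Results are percent growth after 48 hours of single-concentration exposure. 100 means growth as in untreated cells, lower positive values show inhibition; negative values down to -100 show cell death.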 Values without a mark were called inactive. Active and inactive are the calls of the source. How the source made its calls: active means growth percent below 10; inactive means the rest.

Some test systems named below: HCT-15 colon; HT29 colon; SNB-75 CNS; SNB-19 CNS; U251 CNS; PC-3 prostate; SK-MEL-5 melanoma; LOX IMVI melanoma; SK-MEL-28 melanoma; SK-MEL-2 melanoma; EKVX NSCLC; SN12C renal; UO-31 renal; TK-10 renal; ACHN renal; CAKI-1 renal; A498 renal; CCRF-CEM leukemia; MOLT-4 leukemia; UACC-62 melanoma.
What all share (test): NCI-60 one-dose screen, 48 h (100 = growth as untreated, 0 = no growth, -100 = all killed)
Conditions in all cases: 10 µM unless noted

Take `FC(F)(F)Sc1ccc(/C=C/c2cc(/C=C/c3ccc(SC(F)(F)F)cc3)n(-c3ccccc3)n2)cc1`: the growth in the assay with HCT-15 colon is 100%; with HT29 colon, 95.3%; in the assay with SNB-75 CNS it was 82%; in the assay with SNB-19 CNS, 92.6%; in the assay on U251 CNS, 90.4%; with PC-3 prostate, 84.2%. Moreover, the growth was 98.3% in the assay on SK-MEL-5 melanoma; 97.1% in the assay on LOX IMVI melanoma; 109% in the assay on SK-MEL-28 melanoma; 101% in the assay with SK-MEL-2 melanoma; 93.9% with EKVX NSCLC; 100% with SN12C renal. In addition, the growth with UO-31 renal was 76.7%; in the assay on TK-10 renal, 100%; in the assay with ACHN renal, 93.9%; in the assay on CAKI-1 renal, 78.5%; in the assay with A498 renal it was 86.8%; with CCRF-CEM leukemia, 94.7%. For the same compound, in the assay with MOLT-4 leukemia, the growth is 95.6%.
On to `C=C(CN1CC=CCC1)[C@@H]1CC[C@]2(COC(C)=O)CC[C@]3(C)[C@H](CC[C@@H]4[C@@]5(C)CC[C@H](O)C(C)(C)[C@@H]5CC[C@]43C)[C@@H]12`, for which the growth is 101% with HCT-15 colon; 79.7% with HT29 colon; 98.9% in the assay on SNB-75 CNS; 97.1% in the assay with SNB-19 CNS; 92.8% in the assay on U251 CNS; 79.6% in the assay with PC-3 prostate. The growth in the assay with SK-MEL-5 melanoma is 99.3%; with UACC-62 melanoma it was 92.3%; with SK-MEL-2 melanoma, 104%; in the assay with EKVX NSCLC it was 109%; in the assay on SN12C renal, 97.8%; with UO-31 renal, 89.4%. Also, the growth was 113% with TK-10 renal; 99.8% in the assay with ACHN renal; 107% in the assay with CAKI-1 renal; 116% in the assay with A498 renal; 85.4% with CCRF-CEM leukemia; 92.4% in the assay on MOLT-4 leukemia.
As to `Cc1ccc(-c2nc(C#N)c(S(=O)(=O)N(C)C)o2)cc1`, the growth in the assay with HCT-15 colon is 19.7%; in the assay with HT29 colon, 97.7%; with SNB-75 CNS, 83.7%; with SNB-19 CNS it was 98.2%; in the assay on U251 CNS it was 93.3%; in the assay with PC-3 prostate it was 103%. The growth in the assay with SK-MEL-5 melanoma is 92.5%; in the assay with LOX IMVI melanoma, 49.8%; in the assay on SK-MEL-28 melanoma it was 102%; with SK-MEL-2 melanoma, 91.1%; in the assay with EKVX NSCLC, 106%; in the assay with SN12C renal, 75.2%. For the same compound, the growth in the assay with UO-31 renal is 91.7%; with TK-10 renal, 103%; in the assay with ACHN renal, -59.4% (active); in the assay with CAKI-1 renal it was 90%; in the assay on A498 renal, 77%; with CCRF-CEM leukemia it was -10.9% (active). Further, in the assay on MOLT-4 leukemia, the growth was -22.8% (active).
Turning to `N#C/C(=C\c1ccccc1Cl)c1cc2ccccc2[nH]1`, the growth was 81.4% in the assay with HCT-15 colon; 97.7% in the assay with HT29 colon; 83% with SNB-75 CNS; 85.8% in the assay on U251 CNS; 80.5% in the assay with PC-3 prostate; 85.9% with SK-MEL-5 melanoma. Besides, the growth in the assay on UACC-62 melanoma was 76.5%; in the assay with LOX IMVI melanoma it was 92.4%; in the assay with SK-MEL-28 melanoma, 99%; in the assay on SK-MEL-2 melanoma, 114%; in the assay on EKVX NSCLC it was 77.1%; with SN12C renal, 92.4%. The growth with UO-31 renal was 69.7%; in the assay on TK-10 renal, 130%; in the assay on ACHN renal it was 84.7%; with CAKI-1 renal it was 73.1%; with A498 renal, 98.6%; in the assay on MOLT-4 leukemia it was 77.1%.
With `CCCCC1COc2cccc3c2N1C=C/C3=C\C(=O)N(C)c1cccc(Cl)c1` (centres undefined), the growth is 99.4% with HCT-15 colon; 109% in the assay on HT29 colon; 93% in the assay on SNB-75 CNS; 101% with U251 CNS; 89.6% in the assay with PC-3 prostate; 102% in the assay with SK-MEL-5 melanoma. The growth was 85.9% in the assay with UACC-62 melanoma; 99% in the assay with LOX IMVI melanoma; 104% in the assay on SK-MEL-28 melanoma; 121% in the assay with SK-MEL-2 melanoma; 95.8% in the assay with EKVX NSCLC; 94.2% in the assay with SN12C renal. Moreover, the growth in the assay on UO-31 renal was 78%; in the assay with TK-10 renal, 112%; in the assay with ACHN renal, 98.5%; in the assay with A498 renal, 94.6%; with CCRF-CEM leukemia, 97.2%; in the assay on MOLT-4 leukemia it was 86.6%.
As to `COc1ccc(C2Nc3nc(SC)nc(N)c3N=C3c4ccccc4CCC32)cc1` (centres undefined), the growth in the assay with HCT-15 colon was 75.9%; in the assay on HT29 colon, 69.9%; with SNB-75 CNS, 92.5%; in the assay on U251 CNS, 95%; with PC-3 prostate, 54.7%; in the assay on SK-MEL-5 melanoma, 80.2%. Also, the growth in the assay on UACC-62 melanoma is 85.3%; in the assay with LOX IMVI melanoma it was 89.9%; with SK-MEL-28 melanoma, 103%; in the assay with SK-MEL-2 melanoma, 107%; with EKVX NSCLC, 58.5%; in the assay with SN12C renal, 109%. The growth in the assay on UO-31 renal is 73.3%; with TK-10 renal it was 158%; in the assay with ACHN renal, 103%; in the assay on CAKI-1 renal it was 85.6%; in the assay on A498 renal it was 48.8%; in the assay on CCRF-CEM leukemia, 47.8%.
Regarding `Cc1ccc(-c2nc3nc(-c4ccccc4)nc(N4CCN(S(=O)(=O)c5ccccc5)CC4)c3o2)cc1`, the growth with HCT-15 colon was 103%; in the assay with HT29 colon it was 97.7%; with SNB-75 CNS it was -17.2% (active); in the assay with U251 CNS, 78.9%; in the assay on PC-3 prostate it was 96.4%; in the assay on SK-MEL-5 melanoma, 95%. Besides, the growth in the assay on UACC-62 melanoma was 101%; with LOX IMVI melanoma it was 96.7%; with SK-MEL-28 melanoma it was 106%; in the assay with SK-MEL-2 melanoma it was 76.9%; with EKVX NSCLC it was 96.1%; in the assay on SN12C renal, 94.3%. Also, the growth was 99.2% in the assay on UO-31 renal; 79.1% with TK-10 renal; 72% in the assay with ACHN renal; 84% in the assay with CAKI-1 renal; 99.3% in the assay on A498 renal; 108% with CCRF-CEM leukemia. Moreover, the growth with MOLT-4 leukemia is 102%.
